# Reference: PubChem BioAssay (NCATS)
# Results filed as inconclusive are left out. A call without a number means that no potency is given here. Activity calls are given as the source filed them. Calls come from the whole dose curve; as a rule, active = well fitted curve in the direction sought with a large enough effect; inconclusive = small, poorly fitted or top-dose-only effect, or another doubt; inactive = no such curve, though single readings can be large; an effect the other way counts as inactive or inconclusive.
# What was measured:
# [1] = target: Glutathione peroxidase 1 (Homo sapiens) (UniProt P07203); experiment: Primary qHTS Assay for Inhibitors of Recombinant Selenoprotein Glutathione Peroxidase 1 (GPX1) (AID 1845191); note: nearly all actives have a fitted effect of over 65% in size
# Sequence of Glutathione peroxidase 1 (Homo sapiens) (P07203 whole entry, looked up): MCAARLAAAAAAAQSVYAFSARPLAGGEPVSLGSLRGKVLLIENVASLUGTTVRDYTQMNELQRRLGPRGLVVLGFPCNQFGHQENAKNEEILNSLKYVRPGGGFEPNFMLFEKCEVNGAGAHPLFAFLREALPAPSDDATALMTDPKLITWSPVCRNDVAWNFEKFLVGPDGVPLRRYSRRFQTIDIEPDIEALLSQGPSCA
# How it was run: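 10 nM GPX1 + cpd, 30 min RT; start w/ 1 mM GSH, 0.5 mM cumene hydroperoxide, 0.5 mM NADPH, 100 nM GR, 0.01% BSA; buffer 50 mM Tris-HCl pH 7.5, 2 mM EDTA, 150 mM NaCl; Fl 340/450, 0 & 15 min.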
# [2] = target: Phospholipid hydroperoxide glutathione peroxidase GPX4 (Homo sapiens) (UniProt P36969); experiment: Primary qHTS Assay for Inhibitors of Recombinant Selenoprotein Glutathione Peroxidase 4 (GPX4) (AID 1845192); note: nearly all actives have a fitted effect of over 65% in size
# Sequence of Phospholipid hydroperoxide glutathione peroxidase GPX4 (Homo sapiens) (P36969 whole entry, looked up): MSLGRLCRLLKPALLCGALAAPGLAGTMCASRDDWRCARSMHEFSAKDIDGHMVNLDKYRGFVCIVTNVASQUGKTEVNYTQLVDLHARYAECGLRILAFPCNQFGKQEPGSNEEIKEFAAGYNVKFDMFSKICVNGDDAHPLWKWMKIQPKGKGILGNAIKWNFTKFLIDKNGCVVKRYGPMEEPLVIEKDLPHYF
# How it was run: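 NADPH consumption, followed by fluorescence at 340/450 nm between 0 and 15 min, reports GPX4 activity via coupled glutathione reductase (100 nM). Enzyme 200 nM was pre-exposed to compound 30 min; 0.5 mM cumene hydroperoxide and 1 mM GSH served as substrates.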
# [3] = Quantitative High-Throughput drug screen in 47 multiple myeloma cell lines against the NCATS MIPE library collection: EJM_DSMZ cell viability assay (AID 1918926; note: nearly all actives have a fitted effect of over 30% in size; note: potency is the fitted concentration of half-maximal effect)
# How it was run: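 Viability readout: CellTiter-Glo luminescence following 5 min room-temperature incubation with reagent. Prior exposure: 48 h, 37C, humidified 5% CO2, 500 cells per well.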
Compound,Potency [1],Potency [2],Potency [3]
OCCOc1ccccc1,inactive,inactive,–
CCN(CC)C(=O)N[C@@H]1C=C2c3cccc4[nH]cc(c34)C[C@@H]2N(C)C1,inactive,inactive,–
CN(C)CCN(C)CCc1ccc(Cl)c(Cl)c1,inactive,inactive,inactive
CN1CCN(C(=O)O[C@H]2c3nccnc3C(=O)N2c2ccc(Cl)cn2)CC1,inactive,inactive,inactive
COC1(CS(=O)c2ccccc2)CCN(CCc2c[nH]c3ccc(F)cc23)CC1 (stereo unspecified),inactive,inactive,inactive
CC1=C2C[C@@H]3[C@@H](CC=C4C[C@@H](O)CC[C@@]43C)[C@@H]2CC[C@]12O[C@H]1C[C@H](C)CN[C@H]1[C@H]2C,–,–,8.33 µM (active)
C[C@]12CC[C@H]3[C@@H](CCC4=CC(=O)CC[C@@H]43)[C@@H]1CC[C@@H]2OC(=O)CCc1ccccc1,inactive,inactive,–
